The record followed here is publication PMC8384837, “Expanding the binding specificity for RNA recognition by a PUF domain”.

Common to all, as to assay: yeast three-hybrid, YBZ-1, SC-Leu-His + 0.5 mM 3-AT, 4 days
What all share (settings): tags: N-Gal4 AD-HA kept; label: inside an RPR1-promoter hybrid RNA with tandem MS2 sites; ssRNA

One experiment addresses PUM1 PUF domain R1-NRR (Homo sapiens, UniProt Q14671 828-1176, S863N;Q867R). Put shortly:
(§1)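 Pumilio-1 PUF domain libraries, randomized at the three base-contacting residues of each repeat, were co-expressed with matching RNA elements from a centromeric plasmid in strain YBZ-1, which carries a LexA–MS2 coat fusion and a HIS3 reporter. Transformants grew for four days on SC-Leu (input) or on SC-Leu-His + 0.5 mM 3-AT (selection), and the repeat regions were PCR-amplified and Illumina-sequenced. The interaction score is the log change in variant frequency from input to selection. That logarithm is base 2, with a pseudocount of 1 where a variant was absent.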

In the next experiment the target is PUM1 PUF domain R3-EWS (Homo sapiens, UniProt Q14671 828-1176, C935E;R936W;Q939S). Put shortly: as §1
A further experiment has as its target T1, PUM1 PUF domain R6-HYL (Homo sapiens, UniProt Q14671 828-1176, N1043H;Q1047L).
T1 sequence: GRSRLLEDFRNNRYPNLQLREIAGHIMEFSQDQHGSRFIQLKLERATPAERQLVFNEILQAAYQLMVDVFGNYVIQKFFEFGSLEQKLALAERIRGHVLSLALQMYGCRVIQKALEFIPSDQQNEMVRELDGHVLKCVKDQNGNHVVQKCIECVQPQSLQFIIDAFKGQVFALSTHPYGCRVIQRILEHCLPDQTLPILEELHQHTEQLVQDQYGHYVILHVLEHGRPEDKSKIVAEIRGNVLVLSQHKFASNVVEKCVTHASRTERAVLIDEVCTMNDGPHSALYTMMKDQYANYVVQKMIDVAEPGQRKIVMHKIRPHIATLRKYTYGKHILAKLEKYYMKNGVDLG
The gist of the method:
as §1

The next experiment concerns the target PUM1 PUF domain R3-GRP (Homo sapiens, UniProt Q14671 828-1176, C935G;Q939P). The gist of the method: as §1
The target in a further experiment is PUM1 PUF domain R3-SRC (Homo sapiens, UniProt Q14671 828-1176, C935S;Q939C). Put shortly: as §1
The next experiment has as its target PUM1 PUF domain R7-KYR (Homo sapiens, UniProt Q14671 828-1176, S1079K;N1080Y;E1083R). The gist of the method:
as §1

A further experiment addresses PUM1 PUF domain R5-DRC (Homo sapiens, UniProt Q14671 828-1176, C1007D;Q1011C). The gist of the method:
as §1

Another experiment concerns the target PUM1 PUF domain R5-MRN (Homo sapiens, UniProt Q14671 828-1176, C1007M;Q1011N). The gist of the method:
as §1

For a further experiment, the target named is T2, PUM1 PUF domain R6-SFS (Homo sapiens, UniProt Q14671 828-1176, N1043S;Y1044F;Q1047S).
T2 sequence: T1 sequence with H216S, Y217F, L220S
Put shortly:
as §1

The target of the next experiment is PUM1 PUF domain R3-YFG (Homo sapiens, UniProt Q14671 828-1176, C935Y;R936F;Q939G). The gist of the method: as §1
A further experiment deals with PUM1 PUF domain R5-DHV (Homo sapiens, UniProt Q14671 828-1176, C1007D;R1008H;Q1011V). Put shortly: as §1
For the next experiment, the target named is PUM1 PUF domain R8-KRR (Homo sapiens, UniProt Q14671 828-1176, N1122K;Y1123R;Q1126R). Put shortly:
as §1

The target in another experiment is T3, PUM1 PUF domain R6-NWP (Homo sapiens, UniProt Q14671 828-1176, Y1044W;Q1047P).
T3 sequence: T1 sequence with H216N, Y217W, L220P
Put shortly:
as §1

The next experiment deals with PUM1 PUF domain R7-RIQ (Homo sapiens, UniProt Q14671 828-1176, S1079R;N1080I;E1083Q). Put shortly:
as §1

The target in a further experiment is T4, PUM1 PUF domain R6-VWQ (Homo sapiens, UniProt Q14671 828-1176, N1043V;Y1044W).
T4 sequence: T1 sequence with H216V, Y217W, L220Q
Put shortly:
as §1

Positions count from the first letter of the chain named.

For the sequence “GGCUAGAACUAGUGGAUCCCCCGGCGCCCGGCGGCUCGAGCCCGGGUAAGUGUAAAUUGUCUGCAUGCCGCCGGGCGCCAUGCCUGCAGGUCGACUCUAGAAAACAUG”, the binding signal with PUM1 PUF domain R1-NRR is 2.34 log2 enrichment (interaction score).

“GGCUAGAACUAGUGGAUCCCCCGGCGCCCGGCGGCUCGAGCCCGGGUAAGUGUAAAUAGUCUGCAUGCCGCCGGGCGCCAUGCCUGCAGGUCGACUCUAGAAAACAUG”: the binding signal is 3.46 log2 enrichment (interaction score) with PUM1 PUF domain R3-EWS; 3.8 log2 enrichment (interaction score) in the experiment with PUM1 PUF domain R6-HYL; 4.87 log2 enrichment (interaction score) in the experiment with PUM1 PUF domain R3-GRP; 2.73 log2 enrichment (interaction score) in the experiment with PUM1 PUF domain R3-SRC; 2.75 log2 enrichment (interaction score) in the experiment with PUM1 PUF domain R7-KYR; 3.83 log2 enrichment (interaction score) with PUM1 PUF domain R5-DRC. Besides, the binding signal was 3.24 log2 enrichment (interaction score) with PUM1 PUF domain R5-MRN; 4.67 log2 enrichment (interaction score) with PUM1 PUF domain R6-SFS; 4.07 log2 enrichment (interaction score) with PUM1 PUF domain R3-YFG; 3.41 log2 enrichment (interaction score) in the experiment with PUM1 PUF domain R5-DHV; 3.15 log2 enrichment (interaction score) with PUM1 PUF domain R8-KRR; 2.64 log2 enrichment (interaction score) in the experiment with PUM1 PUF domain R6-NWP.

Turning to “GGCUAGAACUAGUGGAUCCCCCGGCGCCCGGCGGCUCGAGCCCGGGUAAGUGUAAGUAGUCUGCAUGCCGCCGGGCGCCAUGCCUGCAGGUCGACUCUAGAAAACAUG”, the binding signal with PUM1 PUF domain R3-EWS was 5.34 log2 enrichment (interaction score); with PUM1 PUF domain R3-GRP, 3.91 log2 enrichment (interaction score); in the experiment with PUM1 PUF domain R3-SRC it was 4.05 log2 enrichment (interaction score).

Consider “GGCUAGAACUAGUGGAUCCCCCGGCGCCCGGCGGCUCGAGCCCGGGUAAGUGUAAUUAGUCUGCAUGCCGCCGGGCGCCAUGCCUGCAGGUCGACUCUAGAAAACAUG”, for which the binding signal in the experiment with PUM1 PUF domain R3-EWS was 4.58 log2 enrichment (interaction score); in the experiment with PUM1 PUF domain R3-GRP, 2.44 log2 enrichment (interaction score); in the experiment with PUM1 PUF domain R3-SRC it was 2.75 log2 enrichment (interaction score).

“GGCUAGAACUAGUGGAUCCCCCGGCGCCCGGCGGCUCGAGCCCGGGUAAGUUUAAAUAGUCUGCAUGCCGCCGGGCGCCAUGCCUGCAGGUCGACUCUAGAAAACAUG”: the binding signal with PUM1 PUF domain R7-RIQ is 4.25 log2 enrichment (interaction score).

Regarding “GGCUAGAACUAGUGGAUCCCCCGGCGCCCGGCGGCUCGAGCCCGGGUAAGUGAAAAUAGUCUGCAUGCCGCCGGGCGCCAUGCCUGCAGGUCGACUCUAGAAAACAUG”, in the experiment with PUM1 PUF domain R6-VWQ, the binding signal was 8.55 log2 enrichment (interaction score).
